In PubChem BioAssay one finds cell count and inhibition data, which are given here for 40 molecules.

As a reminder, the inhibition is the change of the read-out against control, counted positive when it falls.

Each structure is given as a SMILES string. The source made the active and inactive calls.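 The calls were made as follows: active = inhibition above 20% together with a positive visual image hit; inconclusive = visual image hit but inhibition not above 20%; inactive = no visual image hit.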

This assay is described as follows: inhibitors of TNFa-induced NFkB p65 translocation, primary screen, imaging, HUVEC, MLSMR starter and 10KST1 sets (AID 438).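 Also: compound added about 3h40 before a 20 min TNFalpha stimulation.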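 As to inhibition: signal is the nuclear over cytoplasmic p65 intensity ratio per well.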 The conditions noted are these: HUVEC TNFa-induced p65 nuclear translocation; cell count: measured here: nuclei count (cytotoxicity indicator), at 2.08 µM; inhibition: at 2 µM, stronger effect = higher value, 0% TNFa-plus-vehicle, 100% no-TNFa wells.
Regarding `CCOC(=O)Cn1ncc(-c2ccccc2)c1N`, the cell count was found to be 582 and the inhibition is -0.5% (inactive).
The corresponding values for `O=C(NCC(c1cccnc1)N1CCN(c2ccc(F)cc2)CC1)OCc1ccccc1` (stereo not given) are 568 and -6.4% (inactive).
With `O=C(c1ccc(Cl)cc1)N1CCCOC1`, the inhibition was -9.7% (inactive) and the cell count worked out at 784.
In the case of `Cc1ccc(S(=O)(=O)C2(C(=O)Nc3cccnc3)CC2)cc1`, the cell count was found to be 579 and the inhibition is 8.8% (inactive).
The corresponding values for `Cc1[nH]nc(N=CC2=C(O)CC(C)(C)CC2=O)c1-c1ccc(Cl)cc1` are 344 and 10.1% (inactive).
Regarding `CC(C)(C)c1ccc2c(c1)OCC(C(=O)O)O2` (stereo not given), the cell count turned out to be 448 and the inhibition was 2% (inactive).
For `Cn1c(=O)[nH]c(=O)c2c1nc(NCCCn1ccnc1)n2Cc1ccccc1`, the cell count came to 433 and the inhibition was 0.3% (inactive).
Turning to `CCOC(=O)C(NC(=O)CC)(Nc1ccc(S(=O)(=O)Nc2onc(C)c2C)cc1)C(F)(F)F` (stereo not given), the inhibition is 3.4% (inactive) and the cell count amounted to 320.
The corresponding values for `CCOc1ccc(S(=O)(=O)Nc2ccc(Cl)cn2)c(C)c1C` are -35.7% (inactive) and 536.
The corresponding values for `O=C(OCC#CCSc1nnc(-c2ccncc2)o1)c1cccs1` are 5.2% (inactive) and 513.
Regarding `O=P(O)(O)C(O)C(F)(F)C(F)(F)C(F)(F)C(F)F` (stereo not given), the inhibition is 8.1% (inactive) and the cell count was 436.
As to `COc1ccc(-c2nnc(SCC(=O)Nc3cc(C)on3)n2C)cc1OC`, the inhibition is 2.6% (inactive) and the cell count stood at 364.
On to `Cc1c(C#N)c(N)c(C(=O)c2ccccc2)n1Cc1ccccc1`, for which the inhibition was 0% (inactive) and the cell count was 375.
On the same counts, the results for `CCC(C)NCC(O)COCc1ccc(Cl)cc1` (stereo not given) are -2% (inactive) and 296.
On the same counts, the results for `CC(=O)N1CCc2cc(S(=O)(=O)CCC(=O)Nc3cccc(F)c3)ccc21` are -1.4% (inactive) and 331.
On the same counts, the results for `O=c1c2[nH]c3cccc(Cl)c3c2ncn1CCN1CCCCC1` are -2.8% (inactive) and 300.
For the molecule `O=C(Nc1cccc2ccccc12)c1ccc(Br)o1`, the cell count is 638 and the inhibition is 5.6% (inactive).
On the same counts, the results for `CN(C)S(=O)(=O)c1ccc(C(=O)N2CCCC2c2nc3ccccc3s2)cc1` (stereo not given) are 475 and -9.4% (inactive).
On to `CSc1ccccc1NC(=O)C1CCCO1` (stereo not given), for which the inhibition was 4.5% (inactive) and the cell count came out at 842.
Consider `C=CCn1c(=O)c2ccccc2n2c(SC(C)C(=O)Nc3nc(-c4ccccc4)cs3)nnc12` (stereo not given), for which the cell count was 462 and the inhibition was 4% (inactive).
The corresponding values for `CC1Cc2ccccc2N1C(=O)CSc1nc2ccccc2n1CC(=O)N1CCOCC1` (stereo not given) are 468 and -0.5% (inactive).
Take `COc1ccccc1C(=O)NC(C)C(c1cccs1)N1CCN(C)CC1` (stereo not given): the cell count is 547 and the inhibition was -1.6% (inactive).
For the molecule `CCn1cc(C(=O)NCCCOC)c(=O)c2cc(S(=O)(=O)N(C)C)ccc21`, the inhibition is -5% (inactive) and the cell count is 693.
The corresponding values for `Cc1cc(N2C(=O)C(O)=C(C(=O)c3ccc(C)o3)C2c2cccs2)no1` (stereo not given) are -3.6% (inactive) and 257.
With `Cc1ccc(CNC(=O)C2CC(=O)OC23CCCC3)c(C)c1` (stereo not given), the inhibition is 17.5% (inactive) and the cell count is 410.
On the same counts, the results for `CCSc1nc2ccccc2n1CCC(=O)O` are -62.2% (inactive) and 615.
On the same counts, the results for `COc1ccc(-c2nc(CS(=O)CC(=O)N3CCCC3)c(C)o2)cc1` (stereo not given) are 2.6% (inactive) and 465.
As for `COc1ccc2c(c1)CCc1cc(C(=O)N3CCN(c4ccc(N5CCOCC5)nn4)CC3)sc1-2`, the cell count stood at 583 and the inhibition is 5.5% (inactive).
The corresponding values for `COC(=O)c1ccc(Oc2nc(NC(C)C)nc(N(C)C)n2)cc1` are 632 and 28.3% (inactive).
The corresponding values for `COc1ccc(N(CC(=O)N2CCCCC2)S(=O)(=O)c2ccccc2)c(OC)c1` are 622 and -7.8% (inactive).
On the same counts, the results for `O=c1cc(CSc2nnnn2-c2ccccc2)nc2scc(-c3ccccc3)n12` are 444 and 8.1% (inactive).
For `O=C1CCCc2c1nn(-c1ccccc1)[n+]2[O-]`, the cell count is 563 and the inhibition was 7.1% (inactive).
On the same counts, the results for `Nc1nc(Nc2ccc(Cl)cc2Cl)nc(C(F)(F)F)n1` are 348 and 0.6% (inactive).
On the same counts, the results for `Cn1c(=O)c2c(nc(NCc3ccco3)n2C/C=C/c2ccccc2)n(C)c1=O` are 256 and 8.8% (inactive).
On the same counts, the results for `Cn1c(=O)[nH]c(=O)c2c1nc(N1CCc3ccccc3C1)n2CCSc1nc2ccccc2s1` are 404 and 4.7% (inactive).
With `COC(=O)c1oc2ccc(Br)cc2c1NC(C)=O`, the cell count amounted to 644 and the inhibition is -0.8% (inactive).
The corresponding values for `COc1cc(NC(=O)CC(C)C)ccc1NC(=O)c1ccco1` are 612 and -6% (inactive).
The corresponding values for `CCOC(=O)N1CCC(NC(=O)C2CCC(Cn3c(=O)[nH]c4ccccc4c3=O)CC2)CC1` (stereo not given) are 609 and -0.3% (inactive).
The corresponding values for `Cc1cc(C(F)F)n2nc(C(=O)Nc3ccc(S(=O)(=O)N4CCCCCC4)cc3)nc2n1` are 602 and -6.2% (inactive).
Turning to `O=C(NCCN1CCOCC1)C1CCC(=O)N1Cc1ccccc1Cl` (stereo not given), the cell count is 648 and the inhibition is -11.4% (inactive).
